Drawing on ChEMBL document CHEMBL3988442, “University of Dundee, Small-Polar-MMV Screening Library” (2021), this text covers Percent Effect for 9 molecules.

For part of these data: Potency and affinity values are given separately.

What all share (set-up): scale not given: direction of the effect not stated beside the values
The target of assay [1] is Protein translocase subunit SecA (Escherichia coli (strain K12)) (UniProt P10408). In words: Assay to Identify E. coli SecA ATPase Inhibitors. The following applies: 30 µM. In kind it is functional.
The target in assay [2] is T1, Ubiquitin-activating enzyme e1, putative (Leishmania donovani (strain BPK282A1)) (UniProt E9BSI1).
T1 sequence (whole entry): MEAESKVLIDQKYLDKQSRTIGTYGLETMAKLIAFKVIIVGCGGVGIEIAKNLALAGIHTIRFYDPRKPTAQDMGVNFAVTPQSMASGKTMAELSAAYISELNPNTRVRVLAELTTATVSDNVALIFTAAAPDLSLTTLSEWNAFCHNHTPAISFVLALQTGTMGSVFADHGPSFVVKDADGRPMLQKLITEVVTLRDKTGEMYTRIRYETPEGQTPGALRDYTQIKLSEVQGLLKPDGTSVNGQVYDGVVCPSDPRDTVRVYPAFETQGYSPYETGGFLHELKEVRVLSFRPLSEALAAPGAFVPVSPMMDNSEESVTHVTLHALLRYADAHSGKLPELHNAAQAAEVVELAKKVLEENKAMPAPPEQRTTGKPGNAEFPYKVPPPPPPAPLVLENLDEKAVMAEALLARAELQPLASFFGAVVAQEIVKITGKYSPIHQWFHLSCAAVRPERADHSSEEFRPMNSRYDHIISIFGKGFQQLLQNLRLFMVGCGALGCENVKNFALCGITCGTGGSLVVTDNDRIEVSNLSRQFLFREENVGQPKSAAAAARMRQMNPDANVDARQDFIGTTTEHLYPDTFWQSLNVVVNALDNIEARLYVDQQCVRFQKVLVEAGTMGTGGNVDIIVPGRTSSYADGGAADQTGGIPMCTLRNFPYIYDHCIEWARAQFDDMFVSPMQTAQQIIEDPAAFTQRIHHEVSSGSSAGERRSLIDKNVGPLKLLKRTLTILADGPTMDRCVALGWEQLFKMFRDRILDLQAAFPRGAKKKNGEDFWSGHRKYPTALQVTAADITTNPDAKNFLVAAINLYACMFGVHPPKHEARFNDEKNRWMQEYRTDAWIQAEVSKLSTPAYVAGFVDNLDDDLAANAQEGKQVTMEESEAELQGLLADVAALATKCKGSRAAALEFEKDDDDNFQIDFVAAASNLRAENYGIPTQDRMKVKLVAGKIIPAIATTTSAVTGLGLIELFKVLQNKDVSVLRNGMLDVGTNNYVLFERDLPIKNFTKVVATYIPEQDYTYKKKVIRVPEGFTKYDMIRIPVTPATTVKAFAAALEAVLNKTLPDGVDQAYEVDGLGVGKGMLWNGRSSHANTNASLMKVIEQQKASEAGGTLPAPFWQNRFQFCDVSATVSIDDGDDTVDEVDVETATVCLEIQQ
In words: Leishmania donovani Ubiquitin Activating Enzyme (LdE1). Type of assay: functional. The following applies: 30 µM.

The target of assay [3] is Sialic acid-binding Ig-like lectin 9 (Homo sapiens) (UniProt Q9Y336). In words: Hs-Siglec9 ALPHAscreen SOP 20170721. The following applies: 10 µM.
For a further assay, the system named is Trypanosoma cruzi. In words: Trypanosoma cruzi phosphomannomutase and mannose-1-phosphate guanylyltransferase assay. Type of assay: functional. The following applies: 10 µM.
For assay [4], the target named is T2, Arginase-2, mitochondrial (Homo sapiens) (UniProt P78540).
T2 sequence (whole entry): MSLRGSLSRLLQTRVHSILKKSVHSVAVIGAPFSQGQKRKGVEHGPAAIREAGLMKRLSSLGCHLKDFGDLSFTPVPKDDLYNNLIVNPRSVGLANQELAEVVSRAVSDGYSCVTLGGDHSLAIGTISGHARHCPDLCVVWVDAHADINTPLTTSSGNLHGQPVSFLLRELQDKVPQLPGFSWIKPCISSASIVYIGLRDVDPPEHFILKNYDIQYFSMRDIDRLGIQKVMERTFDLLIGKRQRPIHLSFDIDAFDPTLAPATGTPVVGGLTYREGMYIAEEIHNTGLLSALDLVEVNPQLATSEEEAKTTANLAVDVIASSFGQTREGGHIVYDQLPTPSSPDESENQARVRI
The assay is described as follows: in vitro enzyme assay to detect the production of urea directly proportional to the activity of Arginase II. Note: in the data most compounds retested in dose-response had high values. In kind it is functional. The following applies: 33.3 µM.

Assay [5] concerns the target T3, Proteasome subunit beta (Trypanosoma cruzi) (UniProt O96673).
T3 sequence (whole entry): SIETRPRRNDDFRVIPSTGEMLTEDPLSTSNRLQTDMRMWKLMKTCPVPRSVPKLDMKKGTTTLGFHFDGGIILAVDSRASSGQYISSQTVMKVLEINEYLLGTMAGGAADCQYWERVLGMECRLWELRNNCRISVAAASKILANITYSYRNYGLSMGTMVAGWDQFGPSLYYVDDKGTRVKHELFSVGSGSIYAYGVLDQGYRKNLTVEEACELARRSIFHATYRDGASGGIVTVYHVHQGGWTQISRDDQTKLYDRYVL
In words: Trypanosoma cruzi proteasome chymotrypsin-like activity (TcProtChymo) assay. Note: in the data most compounds retested in dose-response had high values. In kind it is functional. Conditions: 9.37 µM.

The species entered for another assay is Homo sapiens. The assay is described as follows: To identify inhibition of the IFN signalling (Jak-Stat) pathway via expression of an eGFP reporter gene under the control of an IFN-stimulated response element (ISRE) containing MxA promoter. In kind it is functional. The following applies: 30 µM. (In general: A reporter such as luciferase makes a cellular process visible.)

For assay [6], the target named is T4, Tyrosyl-tRNA synthetase, putative (Trypanosoma cruzi (strain CL Brener)) (UniProt Q4DSP6).
T4 sequence (whole entry): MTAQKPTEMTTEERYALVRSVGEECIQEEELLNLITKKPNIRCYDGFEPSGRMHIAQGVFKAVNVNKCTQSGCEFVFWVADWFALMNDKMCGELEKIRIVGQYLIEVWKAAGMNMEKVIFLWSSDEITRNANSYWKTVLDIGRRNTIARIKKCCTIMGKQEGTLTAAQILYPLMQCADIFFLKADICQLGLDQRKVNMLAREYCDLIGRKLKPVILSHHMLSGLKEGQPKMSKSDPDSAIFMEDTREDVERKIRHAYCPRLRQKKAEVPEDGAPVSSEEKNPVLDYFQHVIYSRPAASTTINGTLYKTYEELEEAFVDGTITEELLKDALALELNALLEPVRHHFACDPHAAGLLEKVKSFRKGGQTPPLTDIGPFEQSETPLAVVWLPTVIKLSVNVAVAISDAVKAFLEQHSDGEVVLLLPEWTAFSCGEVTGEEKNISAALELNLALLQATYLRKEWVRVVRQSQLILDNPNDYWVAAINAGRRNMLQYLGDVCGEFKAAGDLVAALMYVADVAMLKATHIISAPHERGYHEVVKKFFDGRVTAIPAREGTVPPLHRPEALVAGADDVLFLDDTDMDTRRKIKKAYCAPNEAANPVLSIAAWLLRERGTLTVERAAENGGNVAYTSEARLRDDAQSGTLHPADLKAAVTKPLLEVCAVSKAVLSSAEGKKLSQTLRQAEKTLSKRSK
The assay is described as follows: Trypanosoma cruzi tyrosyl tRNA synthetase (TcYRS) _High Tyrosine SOP. Note: in the data most compounds retested in dose-response had high values. Conditions: 30 µM. Type of assay: functional.

Assay [7] concerns the target T4, Tyrosyl-tRNA synthetase, putative (Trypanosoma cruzi (strain CL Brener)). The assay is described as follows: Trypanosoma cruzi tyrosyl tRNA synthetase (TcYRS) SOP. Type of assay: functional. The following applies: 30 µM.
The target of assay [8] is Chromo domain-containing protein 1 (Saccharomyces cerevisiae (strain ATCC 204508 / S288c) (Baker's yeast)) (UniProt P32657). The assay is described as follows: ScCHD-1 Enzyme Inhibition Assay. Note: in the data most compounds retested in dose-response had high values. Conditions: 30 µM. In kind it is functional.
Chain of Chromo domain-containing protein 1 (Saccharomyces cerevisiae (strain ATCC 204508 / S288c) (Baker's yeast)) (P32657 whole entry, the tested form may be a part): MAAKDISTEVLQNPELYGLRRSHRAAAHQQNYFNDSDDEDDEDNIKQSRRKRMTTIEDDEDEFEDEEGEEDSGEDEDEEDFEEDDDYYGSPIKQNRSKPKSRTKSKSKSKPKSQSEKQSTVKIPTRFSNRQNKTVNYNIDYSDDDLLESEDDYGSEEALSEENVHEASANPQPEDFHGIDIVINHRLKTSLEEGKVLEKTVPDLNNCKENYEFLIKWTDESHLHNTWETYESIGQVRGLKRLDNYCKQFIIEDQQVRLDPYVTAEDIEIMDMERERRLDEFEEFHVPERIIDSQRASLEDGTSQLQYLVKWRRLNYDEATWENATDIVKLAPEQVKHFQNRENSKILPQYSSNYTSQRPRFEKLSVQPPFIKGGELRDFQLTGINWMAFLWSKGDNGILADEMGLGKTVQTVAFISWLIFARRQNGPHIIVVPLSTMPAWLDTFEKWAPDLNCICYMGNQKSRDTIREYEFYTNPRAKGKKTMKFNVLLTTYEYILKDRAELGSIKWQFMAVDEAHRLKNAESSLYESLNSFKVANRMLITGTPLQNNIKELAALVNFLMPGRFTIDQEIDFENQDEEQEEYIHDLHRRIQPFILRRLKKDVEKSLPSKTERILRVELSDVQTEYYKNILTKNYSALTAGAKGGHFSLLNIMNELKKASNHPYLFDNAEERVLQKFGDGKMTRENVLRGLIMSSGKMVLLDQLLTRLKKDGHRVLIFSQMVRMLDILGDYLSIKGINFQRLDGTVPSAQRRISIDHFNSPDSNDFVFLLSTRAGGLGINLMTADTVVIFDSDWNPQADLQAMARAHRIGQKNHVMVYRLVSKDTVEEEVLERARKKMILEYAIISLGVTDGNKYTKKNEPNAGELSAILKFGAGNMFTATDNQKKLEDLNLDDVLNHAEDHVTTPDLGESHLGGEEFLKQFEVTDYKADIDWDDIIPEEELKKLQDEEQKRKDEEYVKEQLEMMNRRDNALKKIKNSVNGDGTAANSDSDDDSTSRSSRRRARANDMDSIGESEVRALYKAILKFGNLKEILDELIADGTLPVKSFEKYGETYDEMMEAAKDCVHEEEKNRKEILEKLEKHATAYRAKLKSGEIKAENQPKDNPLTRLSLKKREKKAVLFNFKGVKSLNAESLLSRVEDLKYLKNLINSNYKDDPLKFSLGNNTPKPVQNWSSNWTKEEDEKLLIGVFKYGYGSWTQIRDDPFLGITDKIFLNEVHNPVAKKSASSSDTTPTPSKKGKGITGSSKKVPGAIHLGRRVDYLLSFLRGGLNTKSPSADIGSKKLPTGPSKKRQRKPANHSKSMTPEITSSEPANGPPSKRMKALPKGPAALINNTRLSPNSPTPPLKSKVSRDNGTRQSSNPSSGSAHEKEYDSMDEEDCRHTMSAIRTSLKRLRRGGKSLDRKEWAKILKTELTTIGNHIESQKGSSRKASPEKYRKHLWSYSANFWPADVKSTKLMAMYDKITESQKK

Chain of Protein translocase subunit SecA (Escherichia coli (strain K12)) (P10408 whole entry): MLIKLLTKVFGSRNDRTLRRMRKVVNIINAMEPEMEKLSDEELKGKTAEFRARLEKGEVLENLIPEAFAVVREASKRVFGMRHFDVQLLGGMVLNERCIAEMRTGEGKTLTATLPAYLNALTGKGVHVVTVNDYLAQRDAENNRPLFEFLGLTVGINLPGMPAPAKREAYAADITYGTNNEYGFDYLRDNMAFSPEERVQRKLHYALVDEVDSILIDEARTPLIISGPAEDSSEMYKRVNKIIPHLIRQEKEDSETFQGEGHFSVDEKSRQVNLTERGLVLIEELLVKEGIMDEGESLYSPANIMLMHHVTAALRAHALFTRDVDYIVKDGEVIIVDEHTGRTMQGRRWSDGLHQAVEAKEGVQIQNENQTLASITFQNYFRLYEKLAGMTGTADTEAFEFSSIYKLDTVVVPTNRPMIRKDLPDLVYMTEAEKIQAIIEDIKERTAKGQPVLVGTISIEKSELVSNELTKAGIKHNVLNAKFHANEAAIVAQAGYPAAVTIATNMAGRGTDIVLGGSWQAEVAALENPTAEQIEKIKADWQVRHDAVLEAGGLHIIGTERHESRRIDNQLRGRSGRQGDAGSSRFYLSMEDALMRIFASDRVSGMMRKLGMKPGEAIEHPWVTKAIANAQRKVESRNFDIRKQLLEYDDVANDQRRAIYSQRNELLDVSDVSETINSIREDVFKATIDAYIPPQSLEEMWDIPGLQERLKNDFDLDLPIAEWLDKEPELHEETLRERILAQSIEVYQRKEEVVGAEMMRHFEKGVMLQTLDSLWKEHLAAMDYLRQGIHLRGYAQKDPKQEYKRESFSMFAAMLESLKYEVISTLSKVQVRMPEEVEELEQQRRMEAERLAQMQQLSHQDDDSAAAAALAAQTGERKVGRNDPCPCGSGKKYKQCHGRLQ
Chain of Sialic acid-binding Ig-like lectin 9 (Homo sapiens) (Q9Y336 whole entry): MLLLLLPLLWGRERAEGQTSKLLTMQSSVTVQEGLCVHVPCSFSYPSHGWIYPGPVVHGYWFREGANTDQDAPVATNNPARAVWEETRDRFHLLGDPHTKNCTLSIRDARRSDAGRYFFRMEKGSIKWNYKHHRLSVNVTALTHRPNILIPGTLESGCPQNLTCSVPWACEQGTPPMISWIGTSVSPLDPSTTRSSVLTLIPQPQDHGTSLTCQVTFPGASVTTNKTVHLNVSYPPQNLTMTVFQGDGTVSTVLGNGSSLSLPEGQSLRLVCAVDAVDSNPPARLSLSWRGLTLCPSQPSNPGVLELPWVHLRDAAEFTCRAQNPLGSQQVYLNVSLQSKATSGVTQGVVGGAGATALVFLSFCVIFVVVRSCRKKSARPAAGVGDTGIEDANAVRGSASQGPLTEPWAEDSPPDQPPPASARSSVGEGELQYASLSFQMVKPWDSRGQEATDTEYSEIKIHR

In the case of `CCOC(=O)CNC(=O)c1cccnc1Oc1ccc(Cl)cc1`, the Percent Effect came to 3.19% in assay [1]; 1.3% in assay [2]; 56.3% in assay [3]; 0.375% in the assay on Trypanosoma cruzi; 6.85% in assay [4]; 11.6% in assay [5]. The Percent Effect in the assay filed under Homo sapiens is 25.5%; in [6] it was 3.87%; in assay [7], 0%; in assay [8], -12.4%.
In the case of `COCCC(=O)N1C[C@H]2CN(Cc3cccc(C)n3)C(=O)[C@H]2C1`, the Percent Effect is -1.95% in assay [1]; 3.9% in [2]; -4.82% in [3]; -0.563% in the assay on Trypanosoma cruzi; 2.74% in assay [4]; 0.0858% in [5]. Further, the Percent Effect is -13.5% in the assay filed under Homo sapiens, 7.73% in assay [6], 7.5% in assay [7] and -4.73% in assay [8].
Consider `CC(C)c1nc(CN2CCCN(Cc3nnc(C4CC4)o3)CC2)no1`, for which the Percent Effect in assay [1] is -2.61%; in assay [2] it was 8%; in assay [3], -2.85%; with Trypanosoma cruzi, -0.602%; in assay [4], 4.43%; in assay [5], 17.2%. Besides, the Percent Effect in the assay listed under Homo sapiens is 14.1%; in assay [6], 3.68%; in [7], 7.69%; in [8], -9.7%.
In the case of `O=C(c1cnccn1)N1CCCC2(COCCN(CC3CC3)C2)C1` (stereo not given), the Percent Effect was -3.64% in assay [1]; -1.3% in [2]; -5.88% in [3]; -2.43% in the assay with Trypanosoma cruzi; -0.81% in [4]; 7.15% in [5]. For the same molecule, the Percent Effect in the assay filed under Homo sapiens was -2.31%; in assay [6] it was -0.526%; in assay [7], 5.13%; in [8] it was -0.986%.
As to `O=C(NCc1cc(O)ncn1)C1CCOc2ccccc2C1` (stereo not given), the Percent Effect in [1] was -6.27%; in [2], 5.41%; in [3] it was 6.22%; with Trypanosoma cruzi, 1.26%; in assay [4], 5.94%; in assay [5], 14.4%. Also, the Percent Effect in the assay filed under Homo sapiens was 15.2%; in assay [6], 6.92%; in [7], 12.2%; in [8] it was -2.81%.
With `Cc1ccc2oc(C(=O)N3CCC(C(=O)N4CCCC4)CC3)cc2n1`, the Percent Effect is -3.66% in assay [1]; 7.69% in assay [2]; 1.13% in assay [3]; 2.35% in the assay with Trypanosoma cruzi; 6.56% in assay [4]; -0.768% in assay [5]. For the same molecule, the Percent Effect in the assay listed under Homo sapiens is 7.89%; in assay [6], 9.09%; in [7], 18.1%; in assay [8], -0.651%.
On to `O=C(Cn1cccnc1=O)NCCc1ccc2c(c1)OCCO2`, for which the Percent Effect in [1] is -2.08%; in [2], 16%; in assay [3], -6.16%; with Trypanosoma cruzi, -5.22%; in assay [4] it was 1.77%; in assay [5] it was 18.9%. Besides, the Percent Effect in the assay filed under Homo sapiens was 9.16%; in assay [6], 1.58%; in [7], 7.69%; in [8], -8.6%.
Take `Cc1cc(C(=O)NCc2ccnc(N3CCN(C)CC3)c2)c(C)s1`: the Percent Effect is -2.97% in assay [1]; -28.2% in [2]; -3.6% in assay [3]; -0.657% with Trypanosoma cruzi; 3.69% in assay [4]; 3.67% in assay [5]. Moreover, the Percent Effect in the assay filed under Homo sapiens was -0.506%; in [6] it was 8.13%; in assay [7], 20.5%; in [8] it was -3.48%.
`Cc1ccc(-c2nc(CN3CCCC3Cn3cc(C)cn3)no2)cc1` (stereo not given): the Percent Effect in [1] was -2.04%; in [2] it was 5.33%; in assay [3] it was 2.03%; with Trypanosoma cruzi, 4.02%; in [4], -8.43%; in [5], 22.6%. Further, the Percent Effect is 12.1% in the assay listed under Homo sapiens, 1.58% in assay [6], 10.3% in assay [7] and -12% in assay [8].
